Experimental data: PubChem BioAssay (NCATS)
Results filed as inconclusive are left out. Entries that show only a call come without a potency. The source made the active and inactive calls. The call rests on the fitted dose curve; in most records, active means well fitted curve in the direction sought with a large enough effect; inconclusive means small, poorly fitted or top-dose-only effect, or another doubt; inactive means no such curve, though single readings can be large; an effect the other way counts as inactive or inconclusive. Starred links: 1 amine or outer side, 2 acyl side, 3 side chain; linkers in the order of their positions; H or OH if unused. Positions of bridges follow the written chain, without caps; N, C: chain ends. Non-standard residues stand in square brackets, D forms with d. Residues, ends and D or L forms follow the SMILES beside them. Chains are numbered I, II in the order given. ξ: configuration not given here. *: point of attachment. Actinocin(9to1) = Cc1c2oc3c(C)ccc(C(=O)[*:1])c3nc-2c(C(=O)[*:2])c(N)c1=O; Octanoyl(6-Me) = CCC(C)CCCCC(=O)*; ξThr(3R) = C[C@@H](O)C(N)C(=O)O; NMeV = CN[CH](C(=O)O)C(C)C; dDab = NCC[C@@H](N)C(=O)O; Dab = NCC[C@H](N)C(=O)O; Sar = CNCC(=O)O

Tests used:
MKL-1 = test: qHTS assay to identify novel small-molecules to repurpose for Merkel cell carcinoma treatment (AID 1296009); conditions: MCC and control cell lines, CellTiter-Glo viability, 72 h; series mostly up to 46 µM; further: nearly all actives have a fitted effect of over 60% in size; further: potency means the concentration at half of the fitted maximal effect
Method in brief: (§1)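 72 hr, 37 degree celsius; NPC 8-pt / MIPE 11-pt dose response; compound pinned in DMSO; CellTiter-Glo, 10 min RT, luminescence; normalized to no-cell and DMSO controls.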

MKL-2 = test: as above; conditions: MCC and control cell lines, CellTiter-Glo viability, 72 h; series mostly up to 46 µM
Method in brief: as §1

UISO = test: as above; conditions: MCC and control cell lines, CellTiter-Glo viability, 72 h; series mostly up to 46 µM
Method in brief: as §1

WaGa = test: as above; conditions: MCC and control cell lines, CellTiter-Glo viability, 72 h; series mostly up to 46 µM
Method in brief: as §1

MCC-26 = test: as above; conditions: MCC and control cell lines, CellTiter-Glo viability, 72 h; series mostly up to 46 µM
Method in brief: as §1

C33A = test: Primary qHTS to identify gynecologic anti-cancer compounds using libraries of approved drugs and bioactive compounds (AID 1345084); conditions: Gynecologic cancer cell panel viability, ATPlite luminescence, 48 h; series mostly up to 57.5 µM; further: nearly all actives have a fitted effect of over 55% in size
Method in brief: (§2)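 Five-concentration response, 48 h; readout is ATP-driven luciferase luminescence.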

CASKI = test: as above; conditions: Gynecologic cancer cell panel viability, ATPlite luminescence, 48 h; series mostly up to 57.5 µM
Method in brief: as §2

HeLa = test: as above; conditions: Gynecologic cancer cell panel viability, ATPlite luminescence, 48 h; series mostly up to 57.5 µM
Method in brief: as §2

NIH3T3 = test: qHTS assay to identify novel small-molecules to repurpose for Merkel cell carcinoma treatment (AID 1296009); conditions: MCC and control cell lines, CellTiter-Glo viability, 72 h; at 44.8 µM (top of the series) unless noted; further: nearly all actives have a fitted effect of over 60% in size; further: potency means the concentration at half of the fitted maximal effect
Method in brief: as §1

Es-2 = test: Primary qHTS to identify gynecologic anti-cancer compounds using libraries of approved drugs and bioactive compounds (AID 1345084); conditions: Gynecologic cancer cell panel viability, ATPlite luminescence, 48 h; series mostly up to 57.5 µM; further: nearly all actives have a fitted effect of over 55% in size
Method in brief: as §2

With `Cc1c2oc3c(C)ccc(C(=O)NC4C(=O)NC(C(C)C)C(=O)N5CCCC5C(=O)N(C)CC(=O)N(C)C(C(C)C)C(=O)OC4C)c3nc-2c(C(=O)NC2C(=O)NC(C(C)C)C(=O)N3CCCC3C(=O)N(C)CC(=O)N(C)C(C(C)C)C(=O)OC2C)c(N)c1=O` (configuration not stated) (I: TVP[Sar][NMeV] / II: TVP[Sar][NMeV]; ester I:1-I:C, II:1-II:C; linker I:N-II:N via Actinocin(9to1); configuration not given here) the Potency (MKL-1) was “inactive”, the Potency (MKL-2) was “inactive” and the Potency (UISO) was “inactive”. For the same compound, the Potency (WaGa) was “inactive”.

In the case of `CNC(=O)c1ccc(Nc2cc(Nc3ccccc3S(=O)(=O)C(C)C)c3cc[nH]c3n2)nc1`, the Potency (MKL-1) is reported as 2.64 µM (active), the Potency (MKL-2) is reported as 7.43 µM (active) and the Potency (UISO) is reported as 5.9 µM (active). For the same compound, the Potency (WaGa) was 4.18 µM (active).

In the case of `CCCCCCCCc1ccc(CCC(N)(CO)CO)cc1`, the Potency (MCC-26) is reported as “inactive” and the Potency (WaGa) is reported as “inactive”.

For `O=C(O)C[C@H](O)C[C@H](O)C=Cc1c(C2CC2)nc2ccccc2c1-c1ccc(F)cc1`, the Potency (MKL-1) was 5.9 µM (active), the Potency (MKL-2) was 3.32 µM (active) and the Potency (UISO) was 2.35 µM (active). The Potency (WaGa) was 7.43 µM (active).

For `Cc1ccc(-n2[nH]c(C)c(N=Nc3cccc(-c4cccc(C(=O)O)c4)c3O)c2=O)cc1C`, the Potency (MCC-26) was “inactive”, the Potency (C33A) was “inactive” and the Potency (CASKI) was “inactive”. For the same compound, the Potency (HeLa) was “inactive”.

For `c1ccc(CNc2nc(NCc3ccccc3)c3ccccc3n2)cc1`, the Potency (MKL-1) was “inactive”, the Potency (MKL-2) was 18.7 µM (active) and the Potency (UISO) was “inactive”. The Potency (WaGa) was “inactive”.

With `O=C1c2cccc(O)c2C(=O)c2c(O)cc(CO)cc21` the Potency (MKL-1) was “inactive”, the Potency (MKL-2) was “inactive” and the Potency (UISO) was “inactive”. For the same compound, the Potency (WaGa) was “inactive”.

With `CCCc1nc(C(C)(C)O)c(C(=O)O)n1Cc1ccc(-c2ccccc2-c2nn[nH]n2)cc1` the Potency (MKL-1) was “inactive”, the Potency (MKL-2) was “inactive” and the outcome (NIH3T3) was “inactive”. For the same compound, the Potency (UISO) was “inactive” and the Potency (WaGa) was “inactive”.

With `CC[C@H](CC[C@@H](C)[C@H]1CC[C@H]2[C@@H]3CC=C4C[C@@H](O)CC[C@]4(C)[C@@H]3CC[C@]12C)C(C)C` the Potency (MKL-1) was “inactive”, the Potency (MKL-2) was “inactive” and the Potency (UISO) was “inactive”. The Potency (WaGa) was “inactive”.

For `Cn1cnc(=N)c2[nH]cnc21`, the Potency (MKL-1) was 7.43 µM (active), the Potency (MKL-2) was 0.209 µM (active) and the Potency (UISO) was 5.26 µM (active). The Potency (WaGa) was 0.296 µM (active).

`CC(C(C)N1CC(=O)NC(=O)C1)N1CC(=O)NC(=O)C1` (configuration not stated) was tested, and the Potency (MKL-1) was “inactive”, the Potency (MKL-2) was “inactive” and the Potency (UISO) was “inactive”. For the same compound, the Potency (WaGa) was “inactive”.

`C=C(C)[C@@H]1CC[C@]2(C(=O)O)CC[C@]3(C)[C@H](CC[C@@H]4[C@@]5(C)CC[C@H](O)C(C)(C)[C@@H]5CC[C@]43C)[C@@H]12` was tested, and the Potency (MKL-1) was “inactive”, the Potency (MKL-2) was “inactive” and the Potency (UISO) was “inactive”. The Potency (WaGa) was “inactive”.

With `O=C(CCCCCCC(=O)Nc1cccnc1)NO` the Potency (MKL-1) was 7.43 µM (active), the Potency (MKL-2) was 1.87 µM (active) and the Potency (UISO) was 13.2 µM (active). For the same compound, the Potency (WaGa) was 2.35 µM (active).

In the case of `C=CC(=O)Nc1cccc(Nc2nc(NC3CCC(N(C)C)CC3)nc3c2ncn3C(C)C)c1` (configuration not stated), the Potency (MKL-1) is reported as 0.0074 µM (active), the Potency (MKL-2) is reported as 0.0166 µM (active) and the Potency (UISO) is reported as 0.418 µM (active).

`Cn1c(Nc2ccc(C(F)(F)F)cc2)nc2cc(Oc3ccnc(-c4ncc(C(F)(F)F)[nH]4)c3)ccc21` was tested, and the Potency (MCC-26) was “inactive”, the Potency (UISO) was 3.72 µM (active) and the Potency (WaGa) was 18.7 µM (active).

For `O=C(c1ccc(F)cc1)N1CCC[C@H](c2nc(-c3ccc(F)cc3)no2)C1`, the Potency (MKL-1) was “inactive”, the Potency (MKL-2) was “inactive” and the outcome (NIH3T3) was “inactive”. The Potency (UISO) was “inactive” and the Potency (WaGa) was “inactive”.

`CCOc1cc2c(c(F)c1OCC)C(=N)N(CC(=O)c1cc(N3CCOCC3)c(OC)c(C(C)(C)C)c1)C2` was tested, and the Potency (MCC-26) was “inactive”, the Potency (WaGa) was “inactive” and the Potency (CASKI) was “inactive”. For the same compound, the Potency (Es-2) was “inactive” and the Potency (HeLa) was “inactive”.

In the case of `CC(=CC(=O)Nc1ccccc1C(=O)O)c1ccc2ccccc2c1`, the Potency (MKL-1) is reported as “inactive”, the Potency (MKL-2) is reported as “inactive” and the Potency (UISO) is reported as “inactive”. The Potency (WaGa) was “inactive”.

In the case of `Cn1cc(C[C@@H](N)C(=O)O)c2ccccc21`, the Potency (MKL-1) is reported as “inactive”, the Potency (MKL-2) is reported as “inactive” and the Potency (UISO) is reported as “inactive”. The Potency (WaGa) was “inactive”.

In the case of `CCC(C)CCCCC(=O)N[C@@H](CCN)C(=O)NC(C(=O)N[C@H](CCN)C(=O)N[C@@H]1CCNC(=O)C([C@@H](C)O)NC(=O)[C@@H](CCN)NC(=O)[C@@H](CCN)NC(=O)[C@@H](CC(C)C)NC(=O)[C@H](Cc2ccccc2)NC(=O)[C@H](CCN)NC1=O)[C@@H](C)O` (stereo partly drawn) ({Octanoyl(6-Me)}-[Dab][ξThr(3R)][dDab][dDab][Dab]F[dL][dDab][dDab][ξThr(3R)]; lactam 4-C), the Potency (MKL-1) is reported as “inactive”, the Potency (MKL-2) is reported as “inactive” and the outcome (NIH3T3) is reported as “inactive”. For the same compound, the Potency (UISO) was “inactive” and the Potency (WaGa) was “inactive”.

`Nc1nc(=O)n([C@H]2CSC(CO)O2)cc1F` (some centres not stated) was tested, and the Potency (MKL-1) was “inactive”, the Potency (MKL-2) was “inactive” and the outcome (NIH3T3) was “inactive”. The Potency (UISO) was “inactive” and the Potency (WaGa) was “inactive”.

`CCN(CC)CCNC(=O)c1c(C)[nH]c(C=C2C(=O)Nc3ccc(F)cc32)c1C` was tested, and the Potency (MKL-1) was 12.1 µM (active), the Potency (MKL-2) was 15.2 µM (active) and the Potency (UISO) was 6.05 µM (active). For the same compound, the Potency (WaGa) was 13.6 µM (active).

For `Oc1ccc([C@@H]2Oc3ccc(O)cc3[C@@H]3CCC[C@@H]32)cc1`, the Potency (MCC-26) was “inactive”, the Potency (UISO) was 18.7 µM (active) and the Potency (C33A) was “inactive”. For the same compound, the Potency (Es-2) was “inactive”.

For `CC(C)c1cnn2c(NCc3ccccc3)cc(NCCCCCCN)nc12`, the Potency (MCC-26) was “inactive”, the Potency (UISO) was “inactive” and the Potency (WaGa) was “inactive”.

With `CC(C)(N)c1ccc(-c2nc3ccccc3nc2-c2ccccc2)cc1` the Potency (MCC-26) was “inactive”, the Potency (WaGa) was 18.7 µM (active) and the Potency (C33A) was “inactive”. For the same compound, the Potency (HeLa) was “inactive”.

`C=CC(=O)Nc1cc(NC(=O)c2ccc(C)c(NC(=O)c3ccno3)c2)cc(C(F)(F)F)c1` was tested, and the Potency (MCC-26) was “inactive” and the Potency (WaGa) was 18.7 µM (active).
